# Reference: PubChem BioAssay AID1471 (National Center for Advancing Translational Sciences (NCATS), 2008)
# Several values for one entry are separate records, joined by “and”; a condition that tells them apart may be missing. Identical values can stand only once. Among all 230,000 compounds or so, about 310 (0.13%) were called active. A call without a number means that no potency is given here. Another 2% or so got no clear call; they are omitted. The sample holds actives, similar compounds and a random draw of the others, so the mix is not that of the screen. Calls follow the shape of the dose curve; as a rule, active = well fitted activation curve with a large enough effect; inconclusive = small, poorly fitted or top-dose-only effect; inactive = no such curve, though single readings can be large or run the other way.
# Assay: qHTS Multiplex Assay to Identify Dual Action Probes in a Cell Model of Huntington: Cytoprotection (ATP); also: nearly all actives have a fitted effect of over 45% in size;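 as to cytoprotection (ATP increase): toxic huntingtin expression switched on by the ecdysone agonist tebufenozide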
# Settings: PC12 HTT-Q103 induced, ATP luminescence, 40 h; series mostly up to 56.4 µM
# Method in brief: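 Cells were plated at 1500 per well in phenol red-free DMEM with 5% equine and 5% calf serum. Tebufenozide (100 nM final) and compounds were added, then ATPlite reagent, and luminescence was read.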
# Potency is read from the fitted curve at half-maximal effect.
Structure (SMILES),cytoprotection (ATP increase),Potency
O=C1OCCN1C(=O)[C@H]1[C@H](c2ccc(F)cc2)C(c2ccccc2)=NN1c1ccc(Br)cc1,-121% [at 40.3 µM] (inactive),
COC(=O)CC1c2ccccc2C(Cc2ccc(OC)cc2)=C(C)N1C(=O)OC (stereo not given),-4.91% [at 10 µM] (inactive),
NNc1nnc(NN)c2ccccc12,inactive,
COc1ccccc1N1CCN(C(=O)CN(Cc2ccc(Cl)cc2)S(C)(=O)=O)CC1,inactive,
Cc1c(N=Nc2ccc(N(C)C)cc2)c(=O)n(-c2ccccc2)n1C,-1.47% [at 10 µM] (inactive),
NC(=O)C(=O)N/N=C/c1ccc([N+](=O)[O-])o1,inactive,
COc1ccccc1CN(C)c1nnnn1-c1ccccc1,inactive,
CSCCC(=O)N1CCCC(CNC(=O)c2ccccc2Cl)C1 (stereo not given),,2.82 µM (active)
O=C(Cc1ccc(F)cc1)NC1CCCC1,inactive,
COC(=O)C(C(=O)OC)[C@@H](NC=O)c1ccccc1,inactive,
FCOC(C(F)(F)F)C(F)(F)F,inactive,
Nc1nc2c(ncn2[C@@H]2O[C@H](COP(=O)(O)OP(=O)(O)OP(=O)(O)O)[C@@H](O)C2O)c(=O)[nH]1 (stereo not given in full),inactive,
COC(=O)C1=C(C(=O)OC)[C@@H]2N(C)c3ccccc3[C@@]23C[C@@H](C(=O)OC)N(C(C)=O)C3=N1,0.243% [at 10 µM] (inactive) and 2.58% [at 10 µM] (inactive),
CC(=O)Oc1ccccc1C1=NN(C(C)=O)C(c2ccccc2)C1 (stereo not given),inactive,
C=CCC(C)(O)c1ccco1 (stereo not given),inactive,
C/C=C1\C2C=C(C)CC1(N)c1ccc(=O)[nH]c1C2 (stereo not given),inactive,
C[C@]12CC[C@@H]3c4ccc(O)cc4C[C@@H](CCCCCCCCCS(=O)CCCC(F)(F)C(F)(F)F)C3[C@@H]1CC[C@@H]2O (stereo not given in full),inactive,
COc1ccc(-c2nc3c(c4c2C[C@H](c2ccccc2)OC4)CN(C(=O)c2cccnc2)CC3)c(C)c1,27.4% [at 10 µM] (inactive),
COC(=O)c1cc(C(=O)OCC(=O)Nc2cc(C)on2)cc([N+](=O)[O-])c1,-6.88% [at 10 µM] (inactive),
CCCCCCCCCCCCCCCCO,inactive,
COC(=O)C1=C(C(=O)OC)[C@@H]2N(C)c3ccccc3[C@@]23C[C@@H](C(=O)OC)N(C(=O)c2ccco2)C3=N1,-6.19% [at 10 µM] (inactive),
COc1ccc(N2CCN(CCNC(=O)c3nnc(Cc4c(F)cccc4Cl)o3)CC2)cc1,7.41% [at 0.074 µM] (inactive),
COc1ccc(C2CC(=O)Oc3ccc(C(C)(C)C)cc32)cc1 (stereo not given),inactive,
O=P(O)(O)C(O)c1ccc2ccccc2c1 (stereo not given),inactive,
COc1ccc(OC)c(NC(=O)c2cnn(-c3ccccc3Cl)c2NC(=O)c2ccco2)c1,inactive,
